Unmarked numbers belong to inactive results. No rule for the calls is given here.

The target in the test is Pantothenate synthetase (Mycobacterium tuberculosis (strain ATCC 25618 / H37Rv)) (UniProt P9WIL5). Briefly: Coupled enzyme confirmation of inhibitors against recombinant Mtb PanC (AID 375).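 Also: 0% = full reaction with vehicle and 100% = no enzyme background.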 The following applies: coupled enzyme assay; at 10 µM, hits give high values.
Pantothenate synthetase (Mycobacterium tuberculosis (strain ATCC 25618 / H37Rv)), sequence (P9WIL5 whole entry, looked up): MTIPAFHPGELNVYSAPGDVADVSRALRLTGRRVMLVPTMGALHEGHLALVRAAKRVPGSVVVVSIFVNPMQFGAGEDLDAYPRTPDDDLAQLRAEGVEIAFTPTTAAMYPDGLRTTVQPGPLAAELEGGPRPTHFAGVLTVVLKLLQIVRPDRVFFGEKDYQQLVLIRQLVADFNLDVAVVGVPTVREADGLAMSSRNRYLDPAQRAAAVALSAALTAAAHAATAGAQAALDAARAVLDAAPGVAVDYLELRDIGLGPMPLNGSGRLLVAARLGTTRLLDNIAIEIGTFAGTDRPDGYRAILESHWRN

With `COc1ccc(-n2c(Cc3cccn3C)nnc2SCC(=O)Nc2ccccc2)cc1`, the inhibition is 0%.
`COc1ccccc1CNC(=O)C1CCN(S(=O)(=O)N2CCCCC2)CC1`: the inhibition is 0%.
In the case of `Cc1cnn(C(=S)NCc2ccco2)c1` it was 0%.
The same measure for `CC1Cc2ccccc2N1Cc1cc(=O)n2ccsc2n1` (stereo not given): 0%; for `CCc1c(C(=O)Nc2ncn(Cc3cccc(C)c3)n2)csc1C`: 4%.
In the case of `Cc1ccc(CNC(=O)CSc2n[nH]c(N)n2)cc1` it was 0%; in that of `COc1ccccc1-c1nnc2sc(-c3ccc(N(C)C)cc3)nn12`, 5%.
With `CCN(CC)S(=O)(=O)c1ccc(NC(=O)c2cccc3c2C(=O)N(CCOC)C3)cc1`, the inhibition is 4%.
For the molecule `CC(=O)N1CCN(C(C)=O)C1c1ccccc1`, the inhibition was 2%.
In the case of `Cc1ccc(CNC(=O)c2coc(=O)c3ccccc23)o1` it was 0%; in that of `N#CCSc1nc2c(c(C3CC=CCC3)c1C#N)CCC2` (stereo not given), 6%.
In the case of `CCCCSc1cc(C)nc2ncnn12` it was 0%; in that of `O=C(CCCN1CCC(O)(c2ccc(Cl)cc2)CC1)c1ccc(F)cc1`, 0%; in that of `CC(=O)Nn1c(C)nnc1-n1nc(C)cc1C`, 0%.
In the case of `Cc1nc2sc(C(c3cccs3)N3CC(C)CC(C)C3)c(O)n2n1` (stereo not given) it was 0%.
As for `COc1ccccc1NC(=O)C(C)NS(=O)(=O)c1ccc(F)cc1` (stereo not given), the inhibition is 0%.
With `N/C(Cn1nnc(-c2ccccc2)n1)=N\O`, the inhibition is 3%.
For the molecule `CCOC(=O)N1CCN(C(=O)c2c(-c3ccccc3)noc2C)CC1`, the inhibition is 0%.
In the case of `O=C(CSc1nnnn1-c1ccccc1)Nc1ccc(Cl)cc1` it was 0%; in that of `O=C(Nc1cccnc1)c1noc2c1CCCCC2`, 0%.
In the case of `COCCN1CN(S(=O)(=O)c2ccccc2)c2nc3ccccc3nc21` it was 0%; in that of `CCN1C(=O)N(CC)C2C1N(C(C)=O)C(=O)N2C(C)=O` (stereo not given), 0%; in that of `O=C(NC1(C(=O)NC2CCCCC2)CCCCC1)c1ccc2c(c1)OCO2`, 3%.
As to `O=C(CSCc1ccccn1)Nc1ccccc1`, the inhibition was 0%.
In the case of `CC(C)Cn1c(CN2CCCCC2C)nc2c1c(=O)n(C)c(=O)n2C` (stereo not given) it was 0%; in that of `COc1cc(NC(=O)CC(C)C)ccc1NC(=O)c1ccco1`, 1%; in that of `CC(=O)Nc1ccc(-c2cc3ccccc3o2)cc1`, 8%.
On to `CC(=O)OCC(=O)[C@@]1(O)CC[C@H]2[C@@H]3CCC4=CC(=O)CC[C@]4(C)[C@H]3C(=O)C[C@@]21C`, for which the inhibition was 0%.
The same measure for `Cc1ccc2c(COn3nnc4ccc(S(=O)(=O)N(C)C)cc43)cc(=O)oc2c1C`: 3%.
The same measure for `CC(C)CNS(=O)(=O)c1ccc(CCC(=O)N2CCOCC2)cc1`: 0%.
The same measure for `Cc1cc(C)c2c(C)nn(C3CCCCC3)c2n1`: 0%; for `O=C(Nc1ccc2oc(-c3ccncc3)nc2c1)c1cccs1`: 0%; for `CCCCOc1ccc(C(=O)Nc2ccc(N3CCN(C(=O)C(C)C)CC3)cc2)cc1`: 6%.
`O=C(CCn1c(=O)c2ccccc2n(CC(=O)NCCC2=CCCCC2)c1=O)NCc1ccco1`: the inhibition was 4%.
The same measure for `CCCN(CCC)c1nc2ccccc2n2c(C)nnc12`: 4%; for `CCOCCc1nnc(NC(=O)c2ccc(OC)c(OC)c2)s1`: 0%.
In the case of `CC1=C(C(=O)NCc2ccccn2)C2(CCC(C)CC2)OC1=O` (stereo not given) it was 0%.
The same measure for `CCCCCn1c(=O)[nH]c2cc(C(=O)NCCCN3CCCCC3)ccc2c1=O`: 3%; for `CCOC(=O)C1CCN(C(=O)COc2ccc(Cl)cc2Cl)CC1`: 0%.
On to `COc1ccc(S(=O)(=O)N(CC(=O)N2CCN(c3ccccc3OC)CC2)c2ccccc2)cc1`, for which the inhibition is 0%.
In the case of `CCN(CC)CCn1c(=N)n(CCO)c2ccccc21` it was 0%; in that of `O=C(Nc1nc(-c2ccncc2)cs1)C1COc2ccccc2O1` (stereo not given), 0%; in that of `Cc1cccc(NC(=O)CS(=O)(=O)c2cn(C)c3ccccc23)c1`, 0%.
In the case of `CCOCCn1c(CN2CCN(CC)CC2)nc2c1c(=O)n(C)c(=O)n2C` it was 0%; in that of `Cc1cccc(-n2c(SCc3cc(=O)n4ccsc4n3)nc3ccccc32)c1`, 0%; in that of `C=CCn1c(SCC(=O)O)nnc1-c1cccc(Cl)c1`, 0%.
In the case of `CCOc1ccc2c(O)csc2c1` it was 0%; in that of `CCOc1ccc(NC(=O)CSc2nccn2C)cc1`, 6%.
Regarding `COC(=O)CN1C(=O)C(O)(CC(=O)c2ccc(Cl)cc2)c2ccccc21` (stereo not given), the inhibition is 0%.
The same measure for `Cc1nn(-c2nc3ccccc3s2)c(C)c1Oc1ccccc1O`: 2%.
The same measure for `c1cncc(-c2nnc(SCCSc3nnc(-c4cccnc4)o3)o2)c1`: 0%.
The same measure for `Cc1cccc(NC(=O)C2CCCN2C(=O)OCC(C)C)c1C` (stereo not given): 0%; for `CSCCC(NS(=O)(=O)c1ccc2c(c1)oc(=O)n2C)C(=O)NC1CCCCC1` (stereo not given): 0%; for `COc1ccc(C(=O)CN2C(=O)NC3(CCCc4ccccc43)C2=O)cc1OC` (stereo not given): 0%.
As for `c1nnc(NC2=NCCCCC2)s1`, the inhibition was 0%.
The same measure for `CC(=O)c1c(OCC(=O)O)ccc2c(C)cc(=O)oc12`: 0%; for `CCCCN(C(=O)c1ccc(Cl)cc1)C1CC2CCC(C1)N2C` (stereo not given): 0%; for `Cc1ccc2c(c1)C(O)(CC(=O)c1ccc3c(c1)OCO3)C(=O)N2` (stereo not given): 0%.
The same measure for `CCSc1nnc(NC(=O)CSc2nnc(Cc3cccn3C)n2-c2ccc(C)cc2)s1`: 5%.
The same measure for `CCCOC(=O)/C(C(N)=NCc1ccccc1)=C(\O)OCCC`: 0%.
Consider `Cc1cc(C)n(-c2cc(N3CCOCC3)nc(-c3ccccc3)n2)n1`, for which the inhibition was 2%.
The same measure for `Cc1nnc(SCC(=O)Nc2ccc3c(c2)OCCO3)n1CC1CCCO1` (stereo not given): 0%.
In the case of `CC(=O)NC(CCS(C)(=O)=O)C(=O)Nc1cccc2ccccc12` (stereo not given) it was 0%; in that of `CCC(Oc1ccccc1)C(=O)Nc1ccccc1OC` (stereo not given), 0%; in that of `CN(C=O)CP(=O)(O)CCN1CCCC1=O`, 0%.
In the case of `Cc1sc2ncnc(OCC(=O)N3CCN(S(=O)(=O)c4ccc(Cl)cc4)CC3)c2c1C` it was 0%; in that of `COc1ccc(CCN2C(=O)CC(N3CCOCC3)C2=O)cc1` (stereo not given), 0%.
Turning to `CCCCCn1c(CN(C)Cc2ccccc2)nc2c1c(=O)n(C)c(=O)n2C`, the inhibition is 1%.
Turning to `COc1ccc(C(=O)NCc2nc3ccccc3[nH]2)cc1OC`, the inhibition is 5%.
In the case of `CN1CC=C2C(C#N)=C(N)C(C#N)(C#N)[C@H](c3cccc(Cl)c3)C2C1` (stereo not given in full) it was 0%.
The same measure for `N#Cc1cc2c(nc1SCC(=O)N1CCCCC1)CCCC2`: 0%.
The same measure for `CC(C)(C)NC(=O)CN(C(=O)CS(=O)CC(=O)Nc1ccc(F)cc1)c1ccc(Cl)cc1` (stereo not given): 0%; for `Cc1nc(N2CCc3ccccc32)[nH]c(=O)c1CCC(C)C`: 0%.
As to `CC(=O)N1C(=O)N(C)C2C1N(C(C)=O)C(=O)N2C` (stereo not given), the inhibition was 1%.
The same measure for `Cc1ccc(S(=O)(=O)Cn2nnnc2CN(Cc2ccco2)CC2CCCO2)cc1` (stereo not given): 3%.

What is called inhibition is the share of the control response that was lost under treatment.

Source of the values: PubChem BioAssay.
